Source: PubChem BioAssay
This is one part of the list. Activity calls are given as the source filed them.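 The calls were made as follows, unless noted: active = GFP response above 150% of the DMSO level; inconclusive = fewer than 70 events counted for a yeast strain; inactive = the rest.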

Legend:
[1] = hit retest on RPL19A-GFP reporter strain – cell-based, S. cerevisiae, flow cytometry, cherry picks, mother/daughter gates, confirmation (AID 2270;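 active = GFP response below 50% of the DMSO control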); details: 3 h, at 10 µM, stronger effect = lower value, 100 = same GFP as DMSO wells
[2] = yeast TOR pathway reporter LAP4-GFP change – cell-based, cherry picks, flow cytometry, mother/daughter gates, confirmation (AID 2271;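 active = GFP response above 150% of the DMSO control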;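 also: ratio of sample to DMSO plate mean so 100% equals DMSO level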); details: S. cerevisiae LAP4-GFP strain, 3 h, at 10 µM, stronger effect = higher value, 100 means same as DMSO control
[3] = TOR pathway reporter MEP2-GFP, retest of hits – S. cerevisiae, flow cytometry GFP, cherry picks, confirmation (AID 2272;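 active = GFP response above 150% of the DMSO control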;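 also: ratio of well signal to plate DMSO mean so 100% equals DMSO level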); details: S. cerevisiae MEP2-GFP strain, 3 h, at 10 µM, stronger effect = higher value
[4] = yeast AGP1-GFP fluorescence change, single-dose – cell-based, flow cytometry, S. cerevisiae, cherry picks, confirmation (AID 2273);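 also: median GFP channel fluorescence over the whole cell population gate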; details: S. cerevisiae AGP1-GFP strain, 3 h, at 10 µM
[5] = TOR pathway CIT2 reporter hit retest – S. cerevisiae, GFP fusion, cherry picks, mother/daughter gates, confirmation (AID 2274); details: S. cerevisiae CIT2-GFP strain, flow cytometry, 3 h, at 10 µM, stronger effect = higher value
[6] = green-channel fluorescence artefact in S. cerevisiae – s288c strain, artefact control for yeast TOR pathway GFP screen, dose response (AID 2757;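 active = fluorescence span over the dose series, or activity score, above about 33, limit read from the data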;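 also: thousands of bead-calibrated equivalent soluble fluorophore molecules from median cell fluorescence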); details: 520 nm autofluorescence, flow cytometry, 3 h, at 33 µM, stronger effect = higher value, zero means same as solvent-only cells
[7] = measured here: daughter cell gate
[8] = measured here: mother cell gate
[9] = measured here: daughter cell gate response
[10] = measured here: mother cell gate response

SMILES	GFP response vs DMSO [1]	GFP response vs DMSO [1, 7]	GFP response vs DMSO [1, 8]	GFP response relative to DMSO [2]	GFP response relative to DMSO [2, 9]	GFP response relative to DMSO [2, 10]	GFP response vs DMSO [3]	GFP response, % of DMSO [4]	GFP response, % of DMSO [5]	GFP response, % of DMSO [5, 7]	GFP response, % of DMSO [5, 8]	fluorescence change (kMESF span) [6]
Cc1ccc(CCN2CC(C(=O)NCCCN(C)Cc3ccccc3)CC2=O)cc1 (centres undefined)	99.1% (inactive)	99.3%	98%	101% (inactive)	104%	100%	101% (inactive)	103% (inactive)	98.6% (inactive)	103%	96%	
COc1cccc(OCC(=O)N2CCCc3ccccc32)c1	97.8% (inactive)	97%	97.1%	101% (inactive)	105%	102%	99.3% (inactive)	100% (inactive)	95.8% (inactive)	97.6%	94.9%	
Cc1cc(O)c(C(=O)/C=C/c2c(F)c(F)c(F)c(F)c2F)c(=O)o1	98.2% (inactive)	103%	94.9%	152% (active)	145%	160%	109% (inactive)	101% (inactive)	97.3% (inactive)	101%	94.4%	9.67 (inactive)
Cc1[nH]c(-c2ccccn2)nc(=S)c1Cl	106% (inactive)	98.1%	95.8%	303% (active)	215%	266%	118% (inactive)		107% (inactive)	115%	91.5%	
CC(C)(C)C(=O)NC(=S)NNC(=O)c1ccc(-c2ccccc2)cc1	116% (inactive)	84.5%	104%	228% (active)		209%	141% (inactive)	129% (inactive)	132% (inactive)	99.3%	113%	
O=C(Oc1oc(-c2ccco2)nc1C=Nc1ccccc1)c1ccoc1	99.6% (inactive)	99.8%	96.9%	198% (active)	172%	198%	108% (inactive)	98.2% (inactive)	98.6% (inactive)	103%	91.5%	
Oc1c(CN2CCN(c3ccc(F)cc3)CC2)cc(Cl)c2cccnc12	101% (inactive)	102%	94.3%	264% (active)	253%	245%	187% (active)	104% (inactive)	141% (inactive)	159%	125%	0.21 (inactive)
CCn1c(/C=C/c2ccc([N+](=O)[O-])o2)nc2ccccc2c1=O	144% (inactive)	143%	135%	347% (active)	336%	334%	418% (active)	131% (inactive)	278% (active)	289%	251%	108 (active)
Cc1cc(O)ccc1NC(=O)c1ccccc1	98.4% (inactive)	98.4%	95.6%	96.7% (inactive)	92.8%		102% (inactive)	102% (inactive)	98.3% (inactive)			
Oc1c(N=Nc2ccccn2)ccc2ccccc12	94.8% (inactive)	83.8%	87.3%	95.3% (inactive)		66%	104% (inactive)	84.7% (inactive)	93.5% (inactive)	94.6%	81.6%	
COc1ccc(-c2csc(N(CC(C)C)C(=O)c3ccco3)n2)cc1	98.2% (inactive)	100%	97.7%	101% (inactive)	101%	100%	101% (inactive)	100% (inactive)	98.6% (inactive)	101%	97.1%	
CCOc1ccc(CNC(=O)CCC(=O)N2Cc3cccc(OC)c3Oc3ncccc32)cc1	98.2% (inactive)	98.6%	99.8%	97.9% (inactive)	99.2%	96.1%	100% (inactive)	96.6% (inactive)	101% (inactive)	101%	99.7%	
Oc1ccc(Br)cc1/C=N/Nc1ccccn1	93.9% (inactive)	92.3%	83.8%	263% (active)	222%	261%	129% (inactive)	91% (inactive)	112% (inactive)	113%	98%	1.31 (inactive)
O=C1C=CC(=O)N1c1ccc(N2CCCCC2)cc1	75.5% (inactive)	86.8%	63.8%	220% (active)	99.2%	218%	87.8% (inactive)	79.9% (inactive)	104% (inactive)	97.2%	89%	0.41 (inactive)
COc1ccc(-c2nn(-c3ccccc3)cc2C(=O)N/N=C/c2ccc([N+](=O)[O-])o2)cc1	103% (inactive)	103%	103%	84.2% (inactive)	92.5%	92.1%	100% (inactive)	96.7% (inactive)	113% (inactive)	110%	115%	
